# ALDH1A1 block: inhibitors of human aldehyde dehydrogenase 1A1; P00352; Purified ALDH1A1, NADH fluorescence, propionaldehyde substrate; Potency, µM (doses to about 75.3 µM), for the others: at the top dose activity, negative = inhibition, usual class: inhibitors; 220,000 compounds, 7.3% hits;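 also: plate controls were no enzyme wells and a reference inhibitor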
# HTT cytoprotect: Huntington cell model cytoprotection by ATP luminescence; Potency, µM (series often up to 56.4 µM), inactives show cytoprotection (ATP increase), hits mostly activators; 230,000 compounds, 0.14% hits; PC12 HTT-Q103 induced, cytoprotection, ATP luminescence, 40 h; active = well fitted curve in the direction sought with a large enough effect; inconclusive = small, poorly fitted or top-dose-only effect, or another doubt; inactive = no such curve, though single readings can be large; an effect the other way counts as inactive or inconclusive; also: % of control where 0% means no effect; nearly all actives have a fitted effect of over 45% in size
#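 ATP quantification (ATPlite) reports survival of PC12 cells in which tebufenozide, 100 nM final, switches on Htt exon 1 with 103 glutamines linked to GFP; compounds are titrated.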
# LMNA splice mod: LMNA splicing modulation; Potency, µM (highest dose often 46.1 µM), inactives show at the top dose ratio change, negative = inhibition, hits mostly inhibitors; 200,000 compounds, 0.01% hits; HeLa LMNA splicing GFP/RFP minigene ratio, 48 h; AID 1487; active = well fitted inhibition curve with a large enough effect in the signal ratio, with a control signal flat, not every such curve was filed as active; inconclusive = small, poorly fitted or top-dose-only effect, or effect the other way, or a change in a side signal; the % refers to the signal ratio; also: % is scaled to controls: 0 for no effect and ±100 for the full control effect
#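 S3 HeLa stable clones carrying a lamin A-EGFP splicing minigene plus DsRed2 were seeded at 600 cells/well in Opti-MEM with 2% FBS, pin-dosed and incubated 48 h at 37°C. Acumen cytometry (488 nm) gave the GFP/RFP total-intensity ratio.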
# HPGD inh: blocks human HPGD enzyme activity; 150,000 compounds, 4.3% hits; purified HPGD, NADH fluorescence kinetic, PGE2 substrate; Potency, µM, for inactives: top-dose activity change, negative = inhibition, most hits filed as inhibitors; also: % is scaled to controls: 0 for no effect and ±100 for the full control effect
# Target sequence (P15428 whole entry, looked up): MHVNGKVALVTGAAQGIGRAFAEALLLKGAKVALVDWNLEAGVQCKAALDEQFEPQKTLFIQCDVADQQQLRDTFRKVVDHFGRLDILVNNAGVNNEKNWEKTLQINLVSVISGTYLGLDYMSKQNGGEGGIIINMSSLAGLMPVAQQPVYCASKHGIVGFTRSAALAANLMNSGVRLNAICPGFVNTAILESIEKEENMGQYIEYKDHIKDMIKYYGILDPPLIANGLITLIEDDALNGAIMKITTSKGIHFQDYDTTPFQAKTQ
#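 NADH formation kinetics: reaction with 30 uM PGE2 and 1 mM NAD+ (final), 20 nM enzyme, Tris-HCl pH 8 with Tween 20, after 15 min compound preincubation at room temperature. Fluorescence change, last versus first of five reads.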
# HTT aggregate: reduces HttQ103-GFP aggregates in PC12 cells | PC12 HttQ103-GFP aggregates, Acumen cytometry, 40 h | Potency, µM (titrated, usually from 46.1 µM), inactives show top-dose activity change, negative = inhibition, most hits filed as inhibitors | 220,000 compounds, 1.1% hits | AID 1688; active = well fitted curve in the direction sought with a large enough effect; inconclusive = small, poorly fitted or top-dose-only effect, or another doubt; inactive = no such curve, though single readings can be large; an effect the other way counts as inactive or inconclusive; also: % is scaled to controls: 0 for no effect and ±100 for the full control effect; nearly all actives have a fitted effect of over 60% in size
#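 PC12/HTTQ103-GFP, ecdysone-inducible; teb 100 nM; cpd qHTS titration; GFP aggregates read on laser cytometer, Ex 488/Em 500-530 nm.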
# JMJD2E inh: inhibitors of human JMJD2E histone demethylase | B2RXH2 | JMJD2E catalytic domain, FDH-coupled NADH fluorescence (FDH is formaldehyde dehydrogenase) | Potency, µM (highest dose often 57.1 µM), inactives show at the highest dose activity change, negative = inhibition, most hits filed as inhibitors | 230,000 compounds, 1.6% hits;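 also: 0% = wells with enzyme and -100% = buffer wells without enzyme; nearly all actives have a fitted effect of over 50% in size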
# Target sequence (B2RXH2 1-337 limits assumed): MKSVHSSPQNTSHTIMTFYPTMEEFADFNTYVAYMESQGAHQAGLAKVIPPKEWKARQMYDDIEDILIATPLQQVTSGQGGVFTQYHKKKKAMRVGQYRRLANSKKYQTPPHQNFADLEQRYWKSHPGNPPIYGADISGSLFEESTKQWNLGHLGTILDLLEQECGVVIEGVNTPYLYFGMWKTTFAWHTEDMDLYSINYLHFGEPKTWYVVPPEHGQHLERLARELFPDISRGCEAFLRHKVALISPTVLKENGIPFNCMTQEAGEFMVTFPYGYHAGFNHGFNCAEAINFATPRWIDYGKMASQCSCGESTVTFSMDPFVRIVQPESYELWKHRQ
# Starred values were filed as active, the others as inactive; ? = inconclusive; . = not tested or not shown; ! = repeats disagree; [ ] = remark or other dose. In the library only some 9.2% were active in any assay of this set; here they are far more common. Unless noted, calls follow the shape of the dose curve; as a rule, active = well fitted inhibition curve with a large enough effect (not every such curve was filed as active); inconclusive = small, poorly fitted or top-dose-only effect, or another doubt; inactive = no such curve, though single readings can be large or run the other way. Potency is read from the fitted curve at half-maximal effect.
SMILES,ALDH1A1 block,HTT cytoprotect,LMNA splice mod,HPGD inh,HTT aggregate,JMJD2E inh
CCCCN(CC)S(=O)(=O)c1cccc2cccnc12,.,15.2%,.,.,.,.
c1ccc2c(c1)ccc1ncccc12,0.6%,0.7%,.,-7.7%,-32.4%,-22.4%
O=C(O)Cc1cc(I)c(Oc2cc(I)c(O)c(I)c2)c(I)c1,-6.3%,.,-9.2%,-5.1%,.,11.1%
CCOC(=O)C1CCN(C(=O)c2ccc(NC(=O)C3CCCO3)cc2)CC1 (stereo unspecified),0.7%,-6.7%[10 µM],-10.9%,25.1µM*,-19.1%,1.5%
COc1cc(C(=O)N/N=C(\C)Cc2ccccc2)cc(OC)c1OC,20µM*,-12.9%[10 µM],?,-0.6%,5.5%,37.7%
CCC(=O)Nc1sc2c(c1C#N)CC(C)(CC)OC2 (stereo unspecified),-6.9%,9.1%,11.0%,39.8µM*,8.2%,-0.6%
Cc1cc(C)c2c(c1)cc(C)c1nnc(SCC(=O)Nc3ccc(S(=O)(=O)N4CCCCC4)cc3)n12,20µM*,17.0%[10 µM],?,-6.8%,-6.5%,?
COc1ccccc1-c1nn2c(-c3ccco3)nnc2s1,?,-64.9%,-15.4%,?,-4.0%,-9.0%
CCOC(=O)C1(CCc2ccccc2)CCN(C(=O)[C@@H]2C[C@@H](C)NC(=S)N2)CC1,-3.4%,-0.6%[10 µM],.,.,12.2%[9.22 µM],-3.2%
CCOC(=O)CC(=O)CSc1nc2sc(C)cc2c(=O)n1Cc1ccco1,0.562µM*,-7.2%,5.5%,28.2µM*,11.5%,?
CC(=O)c1ccc(NC(=O)Cn2c(-n3nc(C)cc3C)nc(C)cc2=O)cc1,.,.,-19.8%[46 µM],.,.,.
CCCCc1nnc(SCc2ccc(OCC)cc2)n1N,7.4%,10.2%,?,25.1µM*,-8.5%,6.1%
COc1ccc2c(c1)C(=O)C(=O)N2,22.4µM*,27.9%[10 µM],-14.3%,-14.8%,14.3%,-4.8%
O=C(Nc1cc(Cl)ccc1Cl)C1(c2cccs2)CCOCC1,.,.,14.0%[46 µM],.,.,.
CCOC(=O)C(=O)C1(C(=O)OCC)Oc2cc(OC)cc(OC)c2C(=O)C1c1ccccc1 (stereo unspecified),10µM*,.,-7.9%,-10.4%,.,?
CCN(CC)CCNC(=O)C(=O)NCC(c1ccc2c(c1)OCO2)N1CCOCC1 (stereo unspecified),.,.,-6.9%[46 µM],.,.,.
CNC1=C(Br)C(=O)c2ccncc2C1=O,-10.8%,-78.7%,.,-15.3%,.,0.6%
O=[N+]([O-])c1ccc(O)c(C=Nc2ccc3nc(-c4ccccc4)[nH]c3c2)c1,?,0.4%[10 µM],?,?,11.2%,?
O=C1Nc2ccccc2/C1=N\N=C\C1=C(N2CCOCC2)C(=C\c2ccccc2)/CC1,10µM*,-11.2%,20.4%,-6.8%,9.8%,2.3%
C=COC(=O)c1sc2nc(C)cc(C)c2c1N,.,23.5%[10 µM],.,.,19.2%[9.22 µM],?
O=C(CCN1CCN(c2ccccc2F)CC1)c1ccc(Br)cc1,?,-31.0%,?,.,8.1%,25.1µM*
CC1=NN(c2ccc(F)cc2)C(=O)C1C(c1cccc(O)c1)c1c(C)[nH]n(-c2ccc(F)cc2)c1=O (stereo unspecified),8.91µM*,-8.1%,7.2%,17.8µM*,27.6%,-15.2%
CCC1CCCCN1CCCNC(=O)c1ccc(N2CCOCC2)c(NS(=O)(=O)c2ccc(OC)cc2)c1 (stereo unspecified),?,-27.8%,.,.,0.9%,-3.7%
CCCC(=O)OC(=O)CCC,?,15.5%,.,-9.6%,.,.
CCn1c(C)cc2c(c1=O)C(c1ccc3c(c1)OCO3)C(C#N)=C(N)O2 (stereo unspecified),-16.2%,8.8%,-1.6%,-14.7%,19.9%,1.3%
O=c1c(CCc2ccccc2)nc2cnc(Oc3cccc(Cl)c3)nc2n1C[C@H]1CCCO1,?,12.3%,.,-3.7%,.,.
O=C(Nc1ccc(C(=O)N2CCCC2)cc1)c1ccccc1F,-7.7%,-36.6%[10 µM],-3.2%,3.16µM*,-5.4%,-1.7%
Cc1cc(C(=O)N/N=C/c2c(C)nn(-c3ccccc3)c2C)c(C)o1,.,-17.5%[10 µM],.,.,12.4%[9.22 µM],-5.3%

# Screens deposited in PubChem by National Center for Advancing Translational Sciences (NCATS).
